Source: PubChem BioAssay

Assays:
[1] = tested on: Human papillomavirus type 1a protein E7 (residues 44-93); test: HPV1a E7 fragment binders on microarrays, primary screen, biochemical, small-molecule microarray, residues 44-93, 635 nm fluorescence (AID 1108); conditions: small-molecule microarray binding, fluorescence 635 nm; higher = more signal;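 note: E7 fragment applied at 1 µg/mL in TBST for 1 h at 4 C; score combines spot fluorescence with its signal to noise ratio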
[2] = modulators of HCV replicon luciferase signal, primary screen, HCV replication inhibitor project, Huh7 cells, luciferase reporter (AID 1109); conditions: 48 h, higher = more signal;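 note: huh7 hepatoma cells harbouring a luciferase neomycin HCV replicon reporter; luciferase luminescence as measure of HCV replicon replication; test concentration not given here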
[3] = molecular target: Left-right determination factor 2 (Homo sapiens) (UniProt O00292); test: LEFTY2 binders on small-molecule microarrays, primary screen, biochemical, small-molecule microarray, 635 nm fluorescence scan (AID 1110); conditions: LEFTY2 binding, higher = more signal
Chain of Left-right determination factor 2 (Homo sapiens) (O00292 whole entry, looked up): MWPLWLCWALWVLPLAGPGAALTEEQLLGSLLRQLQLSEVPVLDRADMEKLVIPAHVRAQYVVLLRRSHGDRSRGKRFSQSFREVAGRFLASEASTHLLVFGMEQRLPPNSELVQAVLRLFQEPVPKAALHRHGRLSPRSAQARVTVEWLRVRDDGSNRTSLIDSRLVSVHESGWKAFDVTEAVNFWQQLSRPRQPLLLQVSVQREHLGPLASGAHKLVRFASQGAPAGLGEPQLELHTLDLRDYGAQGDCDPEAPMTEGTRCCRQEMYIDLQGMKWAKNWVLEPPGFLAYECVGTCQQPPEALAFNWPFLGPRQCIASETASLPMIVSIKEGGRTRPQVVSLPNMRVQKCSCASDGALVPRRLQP

[4] = molecular target: Calmodulin-1 (Homo sapiens) (UniProt P0DP23); test: CALM1 binders on microarrays, EGTA buffer, profiling panel, biochemical, small-molecule microarray, Cy5-labelled CALM1 (AID 1111); conditions: Cy5-CALM1 binding fluorescence, higher = more signal;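 note: labelled calmodulin applied in Tris saline Tween buffer holding calcium plus EGTA and DTT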
[5] = molecular target: Calmodulin-1 (Homo sapiens) (UniProt P0DP23); test: calcium-bound CALM1 binders on microarrays, profiling panel, artefact control for SMM control-protein annotation, biochemical, small-molecule microarray, Cy5-labelled CALM1, plus calcium (AID 1112); conditions: Cy5-CALM1 binding fluorescence, higher = more signal;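 note: score merges spot fluorescence with signal to noise from triplicate slides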
[6] = small-molecule microarray binders of probe aWnt5a, primary screen, biochemical, biotinylated probe, 635/667 nm fluorescence (AID 1113); conditions: higher = more signal;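 note: score merges 667 nm fluorescence intensity with signal-to-noise per printed feature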
[7] = small-molecule microarray binders of probe aShh, primary screen, biochemical, biotinylated probe, 635/667 nm fluorescence (AID 1114); conditions: higher = more signal;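 note: probe is biotin-labelled aShh protein from a stem cell growth factor screen; measures binding of labelled protein to compounds printed on the slide; score merges feature fluorescence at 667 nm with signal-to-noise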
[8] = small-molecule microarray binders of probe aNog, primary screen, biochemical, biotinylated probe, 635/667 nm fluorescence (AID 1115); conditions: higher = more signal;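 note: probe is biotinylated aNog protein used at 0.15 µg/mL for 1 h at 4 C; z-score combines 667 nm fluorescence of each spot with its signal to noise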
[9] = molecular target: Torsin-1A-interacting protein 1 (Homo sapiens) (UniProt Q5JTV8); test: LAP1 binders from COS7 cell lysate, primary screen, small-molecule microarray, 635/667 nm fluorescence (AID 1116); conditions: COS7-hLAP1 lysate binding, 635 nm fluorescence, higher = more signal
Chain of Torsin-1A-interacting protein 1 (Homo sapiens) (Q5JTV8 whole entry, looked up): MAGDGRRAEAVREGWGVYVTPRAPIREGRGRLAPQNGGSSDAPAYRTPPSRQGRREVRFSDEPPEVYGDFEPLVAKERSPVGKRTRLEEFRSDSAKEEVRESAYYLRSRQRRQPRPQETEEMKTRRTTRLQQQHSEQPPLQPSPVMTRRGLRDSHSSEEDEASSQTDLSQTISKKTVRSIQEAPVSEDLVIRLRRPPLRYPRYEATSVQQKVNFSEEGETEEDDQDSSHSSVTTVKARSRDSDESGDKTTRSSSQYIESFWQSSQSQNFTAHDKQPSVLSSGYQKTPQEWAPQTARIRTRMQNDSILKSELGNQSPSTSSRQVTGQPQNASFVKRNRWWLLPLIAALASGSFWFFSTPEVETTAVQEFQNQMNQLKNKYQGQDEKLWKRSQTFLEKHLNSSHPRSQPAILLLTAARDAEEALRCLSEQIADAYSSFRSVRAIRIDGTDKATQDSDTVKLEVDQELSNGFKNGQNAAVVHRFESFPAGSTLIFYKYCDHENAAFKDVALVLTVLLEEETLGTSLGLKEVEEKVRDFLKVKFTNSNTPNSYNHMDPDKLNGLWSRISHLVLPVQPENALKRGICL

[10] = molecular target: Alpha-bungarotoxin (Bungarus multicinctus) (UniProt P60615); test: alpha-bungarotoxin binders on microarray, profiling panel, artefact control for SMM control protein annotation, biochemical, small-molecule microarray, Alexa647 label, 635/667 nm fluorescence (AID 1117); conditions: alpha-BTX-A647 binding fluorescence, higher = more signal
Chain of Alpha-bungarotoxin (Bungarus multicinctus) (P60615 whole entry, looked up): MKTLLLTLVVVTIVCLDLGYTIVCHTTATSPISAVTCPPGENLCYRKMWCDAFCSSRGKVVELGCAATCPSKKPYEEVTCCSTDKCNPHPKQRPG

SMILES | composite z-score [1] | z-score [2] | composite z-score [3] | composite z-score [4] | composite z-score [5] | composite z-score [6] | composite z-score [7] | composite z-score [8] | composite z-score [9] | composite z-score [10]
COc1ccc(/C=C/C=O)cc1 | -0.15 | 0.788 | 0.0844 | -1.14 | -0.732 | -0.228 | -0.253 | 0.148 | 0.0921 | -0.117
O=C(NCCN1CCOCC1)C1N=C(c2ccc(OCCCO)cc2)N(c2ccccc2)O1 (stereo not given) | 0.694 | 0.289 | 1.08 | 0.745 | -0.177 | 0.139 | -0.0457 | 0.05 | 1.68 | 1.55
[N-]=[N+]=NCc1ccccc1C[C@]1(C(=O)N2CCCCC2)N=C(c2ccc(OCCCO)cc2)O[C@H]1c1ccccc1N=[N+]=[N-] | 1.41 | -2.92 | 0.0928 | 1.43 | 0.587 | 0.171 | 0.417 | 1.03 | 1.85 | 1.45
C#C[C@H](O[Si](C#Cc1ccc(Oc2ccccc2)cc1)(C(C)C)C(C)C)c1ccccc1 | 0.922 | -1.73 | 0.764 | -0.355 | -0.571 | -0.0519 | -0.248 | -0.244 | 0.692 | 0.495
CCCCCCc1nc(-c2cc(C)c(OC)c(C)c2)cc2c1[Si](C(C)C)(C(C)C)OC2 | 0.0047 | 0.777 | -0.21 | -0.268 | -0.256 | -0.124 | -0.273 | -0.244 | -0.359 | 0.19
COC(=O)C(CC#Cc1ccc2c(c1)[C@]1(C(=O)N2)[C@H](c2ccc(OCCO)cc2)N2[C@H](c3ccccc3)[C@H](c3ccccc3)OC(=O)[C@H]2[C@@H]1C(=O)Nc1nc2ccccc2s1)C(=O)OC | 1.4 | -1.65 | 0.582 | 1.55 | 0.489 | -0.0195 | -0.0119 | -0.267 | 1.03 | 1.11
COC(=O)[C@@]1(Cc2ccc(F)cc2)[C@H]2c3cc(C(=O)N4CCCC4)n(Cc4ccc(S(C)(=O)=O)cc4)c3C[C@H]2CN1C(=O)c1ccccc1 | 1.38 | -1.88 | 0.533 | 1.36 | 1.05 | 0.25 | 0.232 | 1.89 | 0.186 | 0.453
C=C(/C(=C/C[C@H](OC(C)=O)c1ccccc1OCCO)c1cnc2ccccc2c1)C(C)C | 0.101 | -2.42 | -0.0274 | 0.361 | -0.378 | -0.034 | 0.184 | -0.036 | 0.327 | 1.19
COc1cc(COC(C)=O)ccc1OC(C)=O | 0.793 | -0.785 | 0.44 | 0.434 | -0.156 | 0.731 | -0.093 | -0.0878 | 0.299 | -0.0551
COc1cc(C(O)C2C=CC3C(=O)NC(=O)C3N2Nc2ccccn2)cc(OC)c1OC (stereo not given) | 1.04 | -0.178 | 0.0534 | -0.0338 | -0.62 | -0.128 | -0.243 | 0.416 | 0.531 | -0.0198
CC(=O)NCCCC[C@@H]1NC(=O)[C@@H]2C[C@H](C(=O)NCCCCCNC(=O)CS)[C@H](c3cccc(OCCO)c3)N2C1=O | -0.0596 | -0.652 | 0.837 | -0.646 | -0.754 | -0.214 | -0.0533 | -0.0533 | -0.443 | -0.0629
CCCCN1CC=CC23O[C@@H]4C=CCCOC(=O)C4[C@H]2C(=O)N(CCCCCCO)[C@@H]3C1=O (stereo not given in full) | 0.748 | -0.485 | -1.11 | -0.235 | -0.0631 | -0.274 | -0.117 | -0.413 | 0.999 | -0.324
COC(=O)[C@@]1(Cc2ccccc2)N=C(c2ccc(OCCCO)cc2)O[C@H]1c1ccccc1 | 0.968 | -1.98 | -1.06 | 0.288 | -0.0316 | -0.0647 | 0.261 | 1.14 | 2.32 | 1.93
O=C1C[C@@](C(=O)NCC(F)(F)F)(c2ccc([N+](=O)[O-])cc2)[C@@H](c2ccc(CO)cc2I)N1C1CCCCC1 | 1.47 | -2.54 | 0.386 | 0.511 | 0.074 | -0.0758 | -0.181 | 0.437 | 1.62 | 0.0759
CC1(C)C2C=C(C(O)C3C=CC4C(=O)NC(=O)C4N3Nc3ccc(Cl)cc3Cl)C[C@@H]1C2 (stereo not given in full) | 0.772 | -1.45 | -0.0061 | 2.35 | 1.01 | -0.006 | 0.275 | 0.503 | 1.27 | 1.31
CC1(C)[C@@H]2CC(C(O)C3C=CC4C(=O)N(Cc5ccccc5)C(=O)C4N3n3cnnc3)=C[C@H]1C2 (stereo not given in full) | 1.4 | -0.254 | 0.223 | 0.549 | -0.0552 | 0.0374 | -0.271 | -0.0304 | 0.187 | 0.6
C=CCC(OC(C)=O)[C@@H]1[C@@H](N(Cc2ccc(-c3ccccc3)cc2)C(=O)Cc2ccc(OC)cc2)c2cc(OCCCO)ccc2N1C(=O)Cc1ccc2ccccc2c1 (stereo not given in full) | -0.285 | -1.14 | -0.305 | -0.247 | 0.831 | -0.0297 | -0.0769 | -0.366 | -0.172 | 0.87

SMILES | composite z-score [1] | z-score [2] | composite z-score [3] | composite z-score [4] | composite z-score [5] | composite z-score [6] | composite z-score [7] | composite z-score [8] | composite z-score [9] | composite z-score [10]
COCCOC(=O)N1C(=O)[C@@]2(c3cc(C#CC4(O)CCCCCC4)ccc31)[C@H](c1ccc(OCCO)cc1)N1[C@H](c3ccccc3)[C@H](c3ccccc3)OC(=O)[C@H]1[C@@H]2C(=O)N1CCN(c2ncccn2)CC1 | 1.43 | -1.77 | 0.419 | 0.795 | 0.124 | 0.0044 | -0.147 | 0.106 | 0.667 | 1.19
CCCc1cc2c(n1Cc1cc(F)cc(F)c1)C(C)C1CN(C(=O)c3ccccc3)C(C)(C(=O)OC)C21 (stereo not given) | 1.35 | -2.24 | 0.225 | 2.31 | 0.813 | 0.36 | -0.148 | 0.363 | 2.6 | 2.34
CC(C)[Si](C#Cc1ccc(Oc2ccccc2)cc1)(O[Si](C#Cc1ccc(Oc2ccccc2)cc1)(C(C)C)C(C)C)C(C)C | 0.328 | 0.651 | 0.567 | -0.185 | 0.307 | 0.0561 | -0.0337 | -0.12 | 0.0811 | 0.262
CO[C@H]1O[C@H](CO)[C@@H](OC(=O)Nc2ccccc2)[C@H](OC(=O)Nc2ccccc2)[C@@H]1OC(=O)Nc1ccccc1 | 1.39 | -1.93 | 0.179 | 0.928 | -0.136 | 0.111 | -0.0793 | -0.541 | 0.835 | 0.796
CC1(C)[C@@H]2CC(C(O)C3C=CC4C(=O)N(c5ccccc5)C(=O)C4N3Nc3ccc([N+](=O)[O-])cc3)=C[C@H]1C2 (stereo not given in full) | 1.4 | -1.56 | 0.492 | 1.69 | 0.691 | 0.0718 | 0.0326 | 0.902 | 0.561 | 1.67
O=C1C[C@@](C(=O)NCCN2CCOCC2)(c2ccc([N+](=O)[O-])cc2)[C@@H](c2ccc(CO)cc2I)N1CC12CC3CC(CC(C3)C1)C2 | 1.45 | -3.49 | 0.462 | 0.76 | -0.581 | -0.034 | -0.0146 | -0.388 | 1.17 | 1.48
C=CC[C@]1(C(=O)NCc2ccccc2)N=C(c2ccc(OCCCO)cc2)O[C@H]1c1ccccc1N=[N+]=[N-] | 1.44 | -0.368 | 0.201 | 1.96 | 0.901 | 0.0108 | 0.0875 | -0.572 | 1.44 | 1.65
Cc1ccc(S[C@]2(C(=O)NCCCN(C)C)CC(=O)N(Cc3cc(C(F)(F)F)cc(C(F)(F)F)c3)[C@@H]2c2ccc(CO)cc2I)cc1 | -0.0139 | -2.1 | -0.664 | 0.325 | 0.764 | 0.299 | 0.242 | 1.73 | 0.215 | 0.0119
COC(=O)[C@@]1(Cc2ccccc2)[C@H]2c3cc(C(=O)N4CCCC4)n(Cc4ccc(S(C)(=O)=O)cc4)c3C[C@H]2CN1C(=O)c1ccccc1 | 0.97 | -2.02 | 0.711 | 2.61 | 1.35 | -0.0965 | -0.34 | -0.232 | 1.86 | 0.863
C[N+](C)(C)CCCCCCNC(=O)[C@@H]1C[C@@H]2C(=O)N[C@@H](Cc3ccccc3)C(=O)N2[C@@H]1c1cccc(OCCO)c1 | 0.44 | 0.137 | 0.542 | -0.637 | -0.792 | -0.107 | -0.0813 | -0.364 | 1.22 | 1.24
COc1ccc(CCNC(=O)[C@@]2(Sc3ccc(C)cc3)CC(=O)N(C3Cc4ccccc4C3)[C@@H]2c2ccc(CO)cc2I)cc1 | 0.615 | -2.48 | -0.911 | 0.113 | 0.795 | -0.0398 | -0.0234 | 0.136 | 0.548 | 1.59
COc1ccc([Si](C)(C)[C@H]2[C@H](CCO)O[C@@]3(C(=O)N(Cc4ccc(N(C=O)c5ccccc5)cc4)c4ccccc43)[C@@H]2C)cc1 | -0.2 | -4.65 | -0.677 | 0.625 | 1.01 | -0.124 | -0.0553 | -0.14 | 0.34 | 0.158
NCCCCCCNC(=O)[C@@H]1C[C@@H]2C(=O)NCC(=O)N2[C@@H]1c1ccc(O)cc1 | 1.29 | 0.279 | 1.14 | 0.584 | -0.0301 | -0.142 | 0.0469 | -0.566 | 0.715 | 1.41
NC(=O)NCC#Cc1ccc2c(c1)[C@]1(C(=O)N2)[C@H](C(=O)Nc2nc3ccccc3s2)[C@H]2C(=O)O[C@H](c3ccccc3)[C@H](c3ccccc3)N2[C@@H]1c1ccccc1OCCO | 1.4 | -1.33 | 0.235 | 1.23 | 0.579 | 0.312 | -0.0773 | 2.12 | -0.638 | 2.74
NC(=O)NCC#Cc1ccc2c(c1)[C@]1(C(=O)N2)[C@H](C(N)=O)[C@H]2C(=O)O[C@H](c3ccccc3)[C@H](c3ccccc3)N2[C@@H]1c1ccc(O)cc1 | 0.502 | 0.408 | -1.13 | 0.721 | 0.562 | 0.726 | 0.42 | 2.39 | 3.44 | 2.12
O=C(N1CCCCC1)[C@]1(Cc2ccccc2)N=C(c2ccc(OCCCO)cc2)O[C@@H]1c1ccccc1 | 1.42 | -3.4 | 0.0931 | 1.48 | 0.516 | 0.0744 | 0.446 | 0.85 | 0.252 | 0.977
